Assay results reported in publication PMC4336329 (PLoS ONE, 2015).
Among all 310,000 compounds or so, about 14,000 (4.5%) showed an effect of 50% or more. The effect is printed as a negative number. The sample holds strong results, similar compounds and a random draw of the others, so the mix is not that of the screen.

Target: human ether-à-go-go-related gene (hERG) potassium channel (human, UniProt Q12809)
Assay: primary screen, population patch clamp on CHO cells stably expressing hERG; higher = less effect of the substance
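Further: peak tail current of the secondary pulse compared with the same well before compound.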

Chain of human ether-à-go-go-related gene (hERG) potassium channel (Q12809 whole entry, looked up): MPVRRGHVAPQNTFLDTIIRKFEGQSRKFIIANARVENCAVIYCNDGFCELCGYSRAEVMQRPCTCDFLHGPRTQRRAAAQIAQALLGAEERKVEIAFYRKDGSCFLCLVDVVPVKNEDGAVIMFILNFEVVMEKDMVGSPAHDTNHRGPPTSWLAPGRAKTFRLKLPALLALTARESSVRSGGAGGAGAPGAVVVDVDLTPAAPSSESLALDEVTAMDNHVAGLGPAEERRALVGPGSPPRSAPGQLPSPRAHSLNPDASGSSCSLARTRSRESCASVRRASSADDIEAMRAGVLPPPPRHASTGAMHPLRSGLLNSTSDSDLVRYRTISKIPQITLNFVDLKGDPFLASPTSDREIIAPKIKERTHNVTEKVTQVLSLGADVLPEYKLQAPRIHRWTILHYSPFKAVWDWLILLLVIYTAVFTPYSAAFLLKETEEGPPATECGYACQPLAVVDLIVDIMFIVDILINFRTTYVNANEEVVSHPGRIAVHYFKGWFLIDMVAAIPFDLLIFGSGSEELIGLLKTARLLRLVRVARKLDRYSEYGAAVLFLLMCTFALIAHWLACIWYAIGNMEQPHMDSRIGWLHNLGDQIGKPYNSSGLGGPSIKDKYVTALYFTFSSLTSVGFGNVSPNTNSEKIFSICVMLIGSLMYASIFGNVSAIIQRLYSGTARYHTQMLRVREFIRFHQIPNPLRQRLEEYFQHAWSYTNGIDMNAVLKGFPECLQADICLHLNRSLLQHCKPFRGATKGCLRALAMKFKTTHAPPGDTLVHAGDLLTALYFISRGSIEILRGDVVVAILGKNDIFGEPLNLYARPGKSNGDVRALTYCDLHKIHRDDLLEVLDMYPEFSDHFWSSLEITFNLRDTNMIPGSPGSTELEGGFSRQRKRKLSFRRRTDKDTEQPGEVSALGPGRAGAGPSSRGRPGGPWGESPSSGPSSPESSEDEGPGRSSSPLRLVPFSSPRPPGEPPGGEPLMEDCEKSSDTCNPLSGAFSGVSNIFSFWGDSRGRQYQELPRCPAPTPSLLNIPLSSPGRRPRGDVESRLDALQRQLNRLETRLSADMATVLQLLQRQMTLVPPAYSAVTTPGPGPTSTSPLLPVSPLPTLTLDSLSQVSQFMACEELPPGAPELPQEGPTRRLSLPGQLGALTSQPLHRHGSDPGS

Row | Structure (SMILES) | hERG current change (%, negative = inhibition) at 10uM [%]
1 | Cc1nc(CNC(=O)CC2C(=O)NCCN2Cc2cccc(Oc3ccccc3)c2)cs1 (stereo not drawn) | 10.4
2 | O=C(CCN1CCCCCC1)Nc1ccc2c(c1)OCCO2.O=C(O)C(=O)O | -1.98
3 | O=C(NC1CCCN(c2ccc(C(F)(F)F)cn2)C1)c1ccncc1 (stereo not drawn) | -69.2
4 | Cc1ccc(C)c(S(=O)(=O)N2CCN(CC(=O)Nc3cc(C)on3)CC2)c1 | -12.6
5 | O=C(Nc1ccc2c(c1)OCO2)C1CCCN(S(=O)(=O)c2cccs2)C1 (stereo not drawn) | 10.7
6 | O=C1c2ccccc2C(=O)C1(CO)c1ccc(OC(F)F)cc1 | 18.3
7 | Cc1csc2nc(CSc3nc4ccccc4o3)c(Br)n12 | 7.03
8 | Cc1cccc(C(=O)N2CCN(c3ncnc4c3cnn4-c3ccccc3)CC2)c1 | -19.4
9 | COc1ccc(-n2c(=S)[nH]c3ccccc32)cc1 | 1.28
10 | Cc1ccccc1C(=O)NC1CCN(CC(=O)Nc2ccc3c(c2)OCCO3)CC1 | 2.93
11 | Cc1nnc(-c2cccc(C(F)(F)F)c2)nc1N1CCOCC1 | -74.1
12 | CCCCc1cc(=O)oc2cc(OC(C)C(=O)NCc3ccccn3)c(Cl)cc12 (stereo not drawn) | -13.6
13 | COc1ccc(C(=O)NNC(=O)CNC(=O)C2CCCCC2)cc1 | 14
14 | Cc1ccc2nc(NCCC(=O)O)nc(-c3ccccc3)c2c1 | 3.76
15 | CC(NC(=O)c1ccc(OC2CCN(Cc3ccccn3)CC2)cc1)c1nccs1 (stereo not drawn) | -10.3
16 | O=C(Cn1nnc(-c2ccccc2-n2cnnn2)n1)NCc1ccccc1 | -5.93
17 | O=C(NCc1ccc2c(c1)OCO2)c1ccc(COc2cc(Cl)ccc2Cl)o1 | 11.7
18 | O=C(OCC(=O)c1cccs1)C1=COCCO1 | 19.7
19 | CCOC(=O)C(C)Sc1nnc(CSc2nc3nc(C)cc(C)n3n2)o1 (stereo not drawn) | 9.3
20 | C=CCN1C(=O)c2ccc(C(=O)N3CCN(S(=O)(=O)c4cccc(F)c4)CC3)cc2C1=O | -62.7
21 | CCN(Cc1ccccc1)C(=O)COc1ccccc1 | 9.21
22 | CC(=O)C[C@H]1c2cc(C(F)(F)F)ccc2S(=O)(=O)N1C1CCCC1 | -12.1

Row | Structure (SMILES) | hERG current change (%, negative = inhibition) at 10uM [%]
23 | COc1ccccc1NC(=O)c1ccc(-c2ccccc2[N+](=O)[O-])o1 | 26.7
24 | Cc1cc(C)nc(CCNC(=O)c2cc(COc3c(F)cccc3F)on2)n1 | 4.72
25 | CCN(CC)C(=O)c1ccc(NC(=O)c2cccc(C(F)(F)F)c2)cc1 | 4.47
26 | CCC(=NCCCn1ccnc1)c1c(O)n(-c2ccccc2)c(=O)[nH]c1=O | 7.4
27 | Cc1ccc(CSc2nc3ccccc3c(=O)n2Cc2ccco2)cc1 | 8.42
28 | O=C(C1CCCC1)N1CCC(CC2CC(c3cccc(Br)c3)=NO2)(C(=O)NCC2CCCCC2)CC1 (stereo not drawn) | -49.9
29 | Cc1cccc(NC(=O)CSCC(=O)Nc2ccccc2N2CCCCC2)c1 | -1.89
30 | CN1CCC(N(C)C(=O)c2ccccc2Nc2ccc(SC(F)F)cc2)CC1 | -62.2
31 | COc1cc(C(=S)N2CCCCC2)ccc1OCC(=O)Nc1ccccc1Cl | 18.9
32 | Cc1ccccc1-n1c(SCC(=O)NCc2cccs2)nc2ccccc2c1=O | -17.4
33 | COc1cc(OC)cc(C(=O)Oc2c(CN3CCOCC3)cc(Cl)c3cccnc23)c1 | -15.5
34 | CCOC(=O)c1[nH]c2ccccc2c1N=CN(CC)CC | -60.8
35 | C=CCn1c(SCc2ccc(C#N)cc2)nnc1-c1cccc(OC)c1 | -67.4
36 | COC(=O)C(C)Sc1ccc2nnc(-c3ccccc3)n2n1 (stereo not drawn) | -30.8
37 | COc1ccc(-c2nnc(SCc3nnc(-c4cccs4)o3)n2CC2CCCO2)cc1 (stereo not drawn) | -32
38 | CCCCNc1c(-c2ccc(OC)c(SC3CCCCC3)c2)nc2cnccn12.O=C(O)C(F)(F)F | -14.4
39 | CC1Cc2ccccc2N1S(=O)(=O)c1cccc(C(=O)NCc2ccccn2)c1 (stereo not drawn) | -67.6
40 | CCc1cc(C(=O)N2CCCC(C(=O)c3cccc(OC(C)C)c3)C2)n(C)n1 (stereo not drawn) | -6.49
41 | Cc1cc(C)cc(N/C(N)=N/c2nc(C)cc(C)n2)c1 | -50
42 | Cc1ncc(CO)c(/C=N/Nc2cccc(Cl)n2)c1O.Cl | 8.89
43 | Cc1ccc(OCCCCn2cnc3ccccc32)c(C)c1.O=C(O)C(=O)O | -20.5
44 | O=C1CCC(=O)N1OCCCOc1ccc2c(c1)CCC2 | 1.61

Row | Structure (SMILES) | hERG current change (%, negative = inhibition) at 10uM [%]
45 | Cc1ccc(-c2cnc(NC(=O)CCC(=O)N3CCCCC3)n2C)cc1 | -6.45
46 | CCN1CCN(c2ccc(S(=O)(=O)N3CCOCC3)cc2NC(=O)C(C)Oc2ccc(Cl)cc2)CC1 (stereo not drawn) | -70.9
47 | Cc1ccc(C(=O)NNC(=O)COc2ccc(Cl)cc2C)o1 | -57.6
48 | CC1CCN(CCCNC(=O)c2ccc3c(Cl)c4c(nc3c2)CCCC4)CC1 | -40.9
49 | CN(c1ccccc1)S(=O)(=O)c1ccc(Cl)nc1 | 10.8
50 | O=C(COc1ccccc1Cl)Nc1ccc(S(=O)(=O)N2CCOCC2)cc1 | 15.4
51 | Cc1c(NC(=O)C(C)OC(=O)c2cccs2)c(=O)n(-c2ccccc2)n1C (stereo not drawn) | 3.46
52 | CC(NC(=S)NCCc1ccccc1)C(c1cccs1)N1CCN(Cc2ccccc2)CC1 (stereo not drawn) | -41.3
53 | Fc1cccc(Cc2noc(CN3CCSCC3)n2)c1 | 29.1
54 | Cc1cccc(CN2CCCC(C(=O)c3ccc4c5c(cccc35)CC4)C2)n1 (stereo not drawn) | -40.7
55 | Cn1c(=O)n(Cc2ccccc2)c(=O)c2c1nc1n2CCN1Cc1ccco1 | -36.7
56 | CCOC(=O)c1c(NC(=O)C2CCCCC2)sc2c1CCN(CC)C2.Cl | -51.7
57 | COc1cc(NC(=O)c2ccc(Br)o2)ccc1NC(=O)c1ccccc1Cl | -22.4
58 | Cc1cccc(-c2ncc(CN3CCN(CC(C)C)C(CCO)C3)cn2)c1 (stereo not drawn) | -47.9
59 | COc1ccc(CNC(=O)CN(C)S(=O)(=O)c2ccc(Cl)cc2)cc1 | -20.4
60 | CC(C)CC(NC(=O)CCC(=O)OCC(=O)[C@@]1(O)CCC2[C@@H]3CCC4=CC(=O)C=C[C@]4(C)C3[C@@H](O)C[C@@]21C)C(=O)O (stereo partly drawn) | 0.23
61 | CCC(C)c1ccccc1NC(=O)C(C)NCCN(C)C.O=C(O)C(=O)O (stereo not drawn) | 10.3
62 | O=C1CN=C(c2ccccc2)c2ccccc2N1 | 8.11
63 | O=C(NCc1ccncc1)c1cccc(S(=O)(=O)Nc2ccc(SC(F)F)cc2)c1 | -3.21
64 | CC(C)c1ccc(NC2CCCN(C(=O)c3cccnc3)C2)cc1 (stereo not drawn) | 0.148
65 | COc1ccc2ccccc2c1CN1CCN(Cc2ccccc2)CC1 | -2.66
66 | Cc1ccc(CSc2nnc3ccc(-c4ccncc4)nn23)cc1 | -42.4

Row | Structure (SMILES) | hERG current change (%, negative = inhibition) at 10uM [%]
67 | COC(=O)c1cc(C(=O)N2CCN(c3cccc(C)c3C)CC2)cc([N+](=O)[O-])c1 | -39.6
68 | COC(=O)C(C)Oc1ccc2c(-c3cccc([N+](=O)[O-])c3)cc(=O)oc2c1 (stereo not drawn) | -25.8
69 | CN(Cc1nc2ccccc2c(=O)[nH]1)C(=O)c1ccccc1OCc1ccc(Cl)cc1 | -58.2
70 | CC(C)CNC(=O)[C@H](Cc1ccccc1)NC(=O)c1ccco1 | -6.82
71 | CC1CCC(N2CCN(C(=O)COc3ccccc3)CC2)CC1.O=C(O)C(=O)O (stereo not drawn) | -31.4
72 | Cc1cc(C)c2nc(SCC(=O)NC(=O)c3cccn3C)cc(C)c2c1 | -2.66
73 | C/C(=N\NC(=S)NCc1ccccc1)c1ccc(Br)cc1 | 22.8
74 | COc1ccccc1C(=O)Nc1ccnn1C1CCN(Cc2cnn(C)c2C)CC1 | -63.7
75 | COCCn1c(SCC(=O)Nc2cc(OC)ccc2OC)nc2c(c1=O)SC(C)C2 (stereo not drawn) | -18.5
76 | Cn1c(Sc2ccc(C(=O)O)cc2[N+](=O)[O-])nnc1-c1ccccc1 | -6.68
77 | Cc1cccc(N2CCN(C(=O)Cn3ccc4ccccc4c3=O)CC2)c1C | -23.1
78 | COc1ccccc1-n1cnc2cc(C(=O)NCC3CCCO3)ccc21 (stereo not drawn) | -13.7
79 | CC(C)(C)C1CCC(C(=O)Nc2nccs2)CC1 (stereo not drawn) | 9.99
80 | NC(=O)Nc1cc(Cl)ccc1Cl | 2.21
81 | CCN(CC(=O)NCc1cccs1)C(=O)c1ccc(S(=O)(=O)Nc2ccccc2Cl)cc1 | -26.8
82 | COc1cc2c(cc1OC)CN(C(=O)c1sc(-c3cnccn3)nc1C)CC2 | 0.572
83 | Cc1ccc(C(c2nnnn2Cc2ccccc2)N2CCN(Cc3ccccc3)CC2)cc1 (stereo not drawn) | -79
84 | O=C(Nc1ccc(Br)c(Br)c1)C1CCCO1 (stereo not drawn) | 3.39
85 | COc1ccc(CN2CCC(n3nccc3NC(=O)C3CC3)CC2)c(OC)c1OC | -51.4
86 | CC(Oc1ccccc1)C(=O)Nc1cccc([N+](=O)[O-])c1 (stereo not drawn) | -22
87 | O=C(C[n+]1ccc(C(=O)N/N=C/c2ccc(Cl)cc2Cl)cc1)c1ccccc1.[Br-] | -74.8
